# Data published in PMC7862700, “An all-to-all approach to the identification of sequence-specific readers for epigenetic DNA modifications on cytosine”.
# Legend:
# Assay in all cases: DAPPL (digital affinity profiling via proximity ligation, sequencing); 10 mM Tris-HCl pH 7.5, 50 mM NaCl, 1 mM DTT, 4% glycerol, room temperature, 30 min; GST-TFs on glutathione beads, 16-mer random dsDNA library, 0.1% formaldehyde crosslink after washing; high values mean tight binding
# FEV = target: T1, FEV (Homo sapiens, UniProt Q99581 1-238); details: protein: recombinant; tags: N-terminal GST; dsDNA, one strand shown
# T1 sequence: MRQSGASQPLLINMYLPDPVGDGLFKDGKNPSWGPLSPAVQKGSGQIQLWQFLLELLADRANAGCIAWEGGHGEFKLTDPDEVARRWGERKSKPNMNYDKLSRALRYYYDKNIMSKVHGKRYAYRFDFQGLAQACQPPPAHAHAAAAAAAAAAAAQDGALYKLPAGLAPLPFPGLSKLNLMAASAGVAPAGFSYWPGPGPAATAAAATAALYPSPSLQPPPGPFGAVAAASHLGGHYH
# How it was run: (§1)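 Binding signal is given per hexamer as its read frequency for a factor divided by its frequency in the tag-only sample. GST-fused human transcription factors were expressed in yeast, captured on glutathione beads, barcoded with DNA and pooled with that sample, then incubated with 200 nmole of a 16-mer random double-stranded DNA library in Tris/NaCl/DTT/glycerol buffer for 30 min at room temperature. The pools were then washed, crosslinked, proximity-ligated, amplified by PCR and sequenced on an Illumina NextSeq500.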
# ETV5 = ETV5 (Homo sapiens, UniProt P41161 1-510); details: protein: recombinant; tags: N-terminal GST; dsDNA, one strand shown
# How it was run: as §1
# HSF1 = HSF1 (Homo sapiens, UniProt Q00613 1-529); details: protein: recombinant; tags: N-terminal GST; chain copies: 3; dsDNA, one strand shown
# How it was run: as §1
# SPIC = target: T2, SPIC (Homo sapiens, UniProt Q8N5J4 1-248); details: protein: recombinant; tags: N-terminal GST; dsDNA, one strand shown
# T2 sequence: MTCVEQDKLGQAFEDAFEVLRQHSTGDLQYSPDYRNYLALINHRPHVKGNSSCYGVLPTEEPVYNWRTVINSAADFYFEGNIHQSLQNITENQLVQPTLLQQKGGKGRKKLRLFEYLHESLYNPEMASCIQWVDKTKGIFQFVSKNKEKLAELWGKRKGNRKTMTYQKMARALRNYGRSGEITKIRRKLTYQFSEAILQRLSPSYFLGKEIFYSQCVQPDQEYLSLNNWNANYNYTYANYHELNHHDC
# How it was run: as §1
# ELF4 = ELF4 (Homo sapiens, UniProt Q99607 1-663); details: protein: recombinant; tags: N-terminal GST; dsDNA, one strand shown
# How it was run: as §1
# ELK4 = target: T3, ELK4 (Homo sapiens, UniProt P28324-2 1-405); details: protein: recombinant; tags: N-terminal GST; dsDNA, one strand shown
# T3 sequence: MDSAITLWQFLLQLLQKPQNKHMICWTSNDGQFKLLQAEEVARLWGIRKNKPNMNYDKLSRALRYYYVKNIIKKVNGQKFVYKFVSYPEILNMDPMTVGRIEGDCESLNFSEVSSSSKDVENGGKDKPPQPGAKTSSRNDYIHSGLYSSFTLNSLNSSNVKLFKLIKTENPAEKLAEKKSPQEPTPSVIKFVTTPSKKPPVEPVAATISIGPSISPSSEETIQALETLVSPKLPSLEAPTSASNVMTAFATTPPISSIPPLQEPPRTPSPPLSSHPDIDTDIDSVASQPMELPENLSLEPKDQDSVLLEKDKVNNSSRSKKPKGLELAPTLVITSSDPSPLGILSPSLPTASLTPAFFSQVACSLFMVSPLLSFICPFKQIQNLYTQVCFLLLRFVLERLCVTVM
# How it was run: as §1
# ETV2 = target: T4, ETV2 (Homo sapiens, UniProt O00321 1-342); details: protein: recombinant; tags: N-terminal GST; dsDNA, one strand shown
# T4 sequence: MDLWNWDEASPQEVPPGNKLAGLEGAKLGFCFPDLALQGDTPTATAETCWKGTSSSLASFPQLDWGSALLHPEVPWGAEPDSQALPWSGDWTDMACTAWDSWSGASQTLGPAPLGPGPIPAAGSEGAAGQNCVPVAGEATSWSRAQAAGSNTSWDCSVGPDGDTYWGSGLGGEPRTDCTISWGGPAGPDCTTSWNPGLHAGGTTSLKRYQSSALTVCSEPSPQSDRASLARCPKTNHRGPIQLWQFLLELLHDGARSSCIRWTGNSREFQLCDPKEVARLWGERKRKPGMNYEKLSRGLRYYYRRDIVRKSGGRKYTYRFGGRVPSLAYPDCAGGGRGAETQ
# How it was run: as §1
# ELF3 = target: T5, ELF3 (Homo sapiens, UniProt P78545 1-371); details: protein: recombinant; tags: N-terminal GST; dsDNA, one strand shown
# T5 sequence: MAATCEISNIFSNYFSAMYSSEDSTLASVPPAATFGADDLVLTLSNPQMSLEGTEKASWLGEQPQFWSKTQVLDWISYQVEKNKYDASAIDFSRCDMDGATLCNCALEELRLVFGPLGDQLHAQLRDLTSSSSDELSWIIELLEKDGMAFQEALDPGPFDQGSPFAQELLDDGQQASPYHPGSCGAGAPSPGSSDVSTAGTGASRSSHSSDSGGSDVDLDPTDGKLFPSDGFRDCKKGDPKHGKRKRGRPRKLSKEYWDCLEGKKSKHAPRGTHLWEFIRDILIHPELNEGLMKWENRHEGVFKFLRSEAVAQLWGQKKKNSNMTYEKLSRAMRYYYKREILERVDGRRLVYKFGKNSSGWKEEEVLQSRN
# How it was run: as §1
# CRX = CRX (Homo sapiens, UniProt O43186 1-299); details: protein: recombinant; tags: N-terminal GST; dsDNA, one strand shown
# How it was run: as §1
# ETV1 = ETV1 (Homo sapiens, UniProt P50549 1-477); details: protein: recombinant; tags: N-terminal GST; dsDNA, one strand shown
# How it was run: as §1
# ERF = target: T6, ERF (Homo sapiens, UniProt P50548 1-548); details: protein: recombinant; tags: N-terminal GST; dsDNA, one strand shown
# T6 sequence: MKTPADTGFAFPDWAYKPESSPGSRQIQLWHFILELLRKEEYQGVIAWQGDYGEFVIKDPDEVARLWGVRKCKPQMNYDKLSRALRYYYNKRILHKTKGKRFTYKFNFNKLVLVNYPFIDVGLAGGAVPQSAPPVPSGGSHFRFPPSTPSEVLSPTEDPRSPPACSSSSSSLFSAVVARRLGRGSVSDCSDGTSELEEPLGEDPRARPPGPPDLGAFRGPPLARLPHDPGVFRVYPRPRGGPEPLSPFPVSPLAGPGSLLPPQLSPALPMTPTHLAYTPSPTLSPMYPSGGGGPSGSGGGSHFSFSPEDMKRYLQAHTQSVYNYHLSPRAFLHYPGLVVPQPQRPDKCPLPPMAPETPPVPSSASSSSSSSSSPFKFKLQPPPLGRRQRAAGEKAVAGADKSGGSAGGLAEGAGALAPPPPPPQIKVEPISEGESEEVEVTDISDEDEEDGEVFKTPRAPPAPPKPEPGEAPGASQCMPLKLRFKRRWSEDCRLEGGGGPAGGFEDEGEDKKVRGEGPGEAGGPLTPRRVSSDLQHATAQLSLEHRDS
# How it was run: as §1
# ETV3L = target: T7, ETV3L (Homo sapiens, UniProt Q6ZN32 1-361); details: protein: recombinant; tags: N-terminal GST; dsDNA, one strand shown
# T7 sequence: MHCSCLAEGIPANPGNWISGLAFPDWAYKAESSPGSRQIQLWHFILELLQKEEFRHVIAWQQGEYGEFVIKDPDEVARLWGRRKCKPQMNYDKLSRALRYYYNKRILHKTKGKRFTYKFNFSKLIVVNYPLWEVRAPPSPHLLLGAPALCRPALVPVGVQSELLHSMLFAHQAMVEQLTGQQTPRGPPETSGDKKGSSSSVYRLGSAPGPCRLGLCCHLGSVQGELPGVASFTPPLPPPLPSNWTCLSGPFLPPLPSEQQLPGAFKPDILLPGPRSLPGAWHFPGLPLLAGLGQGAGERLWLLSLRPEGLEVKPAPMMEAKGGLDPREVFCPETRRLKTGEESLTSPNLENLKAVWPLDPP
# How it was run: as §1
# ETS2 = target: T8, ETS2 (Homo sapiens, UniProt P15036 1-469); details: protein: recombinant; tags: N-terminal GST; dsDNA, one strand shown
# T8 sequence: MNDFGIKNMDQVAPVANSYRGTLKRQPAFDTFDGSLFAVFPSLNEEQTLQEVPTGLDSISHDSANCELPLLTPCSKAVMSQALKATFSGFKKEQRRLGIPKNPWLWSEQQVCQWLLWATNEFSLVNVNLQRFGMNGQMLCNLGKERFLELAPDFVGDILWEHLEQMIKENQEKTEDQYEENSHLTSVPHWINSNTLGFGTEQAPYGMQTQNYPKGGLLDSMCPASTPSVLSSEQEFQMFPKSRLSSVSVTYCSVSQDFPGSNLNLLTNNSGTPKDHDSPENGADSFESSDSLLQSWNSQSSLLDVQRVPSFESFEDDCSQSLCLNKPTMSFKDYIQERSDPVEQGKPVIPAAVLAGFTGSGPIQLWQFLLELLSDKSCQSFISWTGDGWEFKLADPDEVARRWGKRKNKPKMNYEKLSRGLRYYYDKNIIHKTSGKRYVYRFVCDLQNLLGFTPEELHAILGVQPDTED
# How it was run: as §1
# SPDEF = target: T9, SPDEF (Homo sapiens, UniProt O95238 1-335); details: protein: recombinant; tags: N-terminal GST; dsDNA, one strand shown
# T9 sequence: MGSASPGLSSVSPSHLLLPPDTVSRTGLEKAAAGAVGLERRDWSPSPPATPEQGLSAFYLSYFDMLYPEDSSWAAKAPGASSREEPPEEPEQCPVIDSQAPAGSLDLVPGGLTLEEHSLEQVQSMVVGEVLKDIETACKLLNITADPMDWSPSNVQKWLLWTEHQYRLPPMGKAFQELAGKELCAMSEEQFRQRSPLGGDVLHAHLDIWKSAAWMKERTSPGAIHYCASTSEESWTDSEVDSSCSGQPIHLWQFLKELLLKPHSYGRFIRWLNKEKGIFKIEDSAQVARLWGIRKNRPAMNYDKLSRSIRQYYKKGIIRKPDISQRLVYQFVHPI
# How it was run: as §1
# ETV7 = target: T10, ETV7 (Homo sapiens, UniProt Q9Y603 1-341); details: protein: recombinant; tags: N-terminal GST; dsDNA, one strand shown
# T10 sequence: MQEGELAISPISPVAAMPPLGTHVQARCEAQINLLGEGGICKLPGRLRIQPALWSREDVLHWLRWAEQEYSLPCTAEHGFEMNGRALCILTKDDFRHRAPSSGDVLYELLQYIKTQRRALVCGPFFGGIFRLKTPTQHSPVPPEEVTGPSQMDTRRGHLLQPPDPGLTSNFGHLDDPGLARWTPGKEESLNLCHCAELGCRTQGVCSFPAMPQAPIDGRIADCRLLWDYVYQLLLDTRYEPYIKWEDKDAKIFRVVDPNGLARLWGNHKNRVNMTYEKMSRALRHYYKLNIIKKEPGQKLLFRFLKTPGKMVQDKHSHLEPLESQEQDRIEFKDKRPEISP
# How it was run: as §1
# ELF5 = target: T11, ELF5 (Homo sapiens, UniProt Q9UKW6-2 1-255); details: protein: recombinant; tags: N-terminal GST; dsDNA, one strand shown
# T11 sequence: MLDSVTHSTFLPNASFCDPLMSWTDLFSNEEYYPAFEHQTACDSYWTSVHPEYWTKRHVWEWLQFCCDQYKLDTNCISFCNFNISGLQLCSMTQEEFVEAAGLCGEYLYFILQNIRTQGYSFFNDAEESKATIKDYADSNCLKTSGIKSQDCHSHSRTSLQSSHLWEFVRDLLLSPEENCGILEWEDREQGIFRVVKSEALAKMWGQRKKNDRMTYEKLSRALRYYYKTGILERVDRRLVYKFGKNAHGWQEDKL
# How it was run: as §1
# ETV3 = target: T12, ETV3 (Homo sapiens, UniProt P41162-2 1-143); details: protein: recombinant; tags: N-terminal GST; dsDNA, one strand shown
# T12 sequence: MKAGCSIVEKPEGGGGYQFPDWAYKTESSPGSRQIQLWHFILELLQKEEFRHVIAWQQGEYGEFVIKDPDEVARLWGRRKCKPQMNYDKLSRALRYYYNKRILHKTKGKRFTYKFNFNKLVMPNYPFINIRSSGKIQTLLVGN
# How it was run: as §1
# ETV6 = ETV6 (Homo sapiens, UniProt P41212 1-452); details: protein: recombinant; tags: N-terminal GST; dsDNA, one strand shown
# How it was run: as §1
# ETV6, sequence (P41212 whole entry): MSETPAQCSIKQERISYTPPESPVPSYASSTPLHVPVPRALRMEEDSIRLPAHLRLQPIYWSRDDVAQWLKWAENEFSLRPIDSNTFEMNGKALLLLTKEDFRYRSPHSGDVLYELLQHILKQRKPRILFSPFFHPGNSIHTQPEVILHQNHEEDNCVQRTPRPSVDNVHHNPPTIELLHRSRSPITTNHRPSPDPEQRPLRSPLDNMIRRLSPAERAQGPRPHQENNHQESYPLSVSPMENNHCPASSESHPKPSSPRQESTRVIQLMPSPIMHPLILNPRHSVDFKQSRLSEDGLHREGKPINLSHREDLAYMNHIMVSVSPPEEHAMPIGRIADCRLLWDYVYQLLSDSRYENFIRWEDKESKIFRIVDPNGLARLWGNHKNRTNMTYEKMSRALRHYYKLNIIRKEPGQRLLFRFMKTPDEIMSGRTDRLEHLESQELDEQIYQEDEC
# ELF4, sequence (Q99607 whole entry): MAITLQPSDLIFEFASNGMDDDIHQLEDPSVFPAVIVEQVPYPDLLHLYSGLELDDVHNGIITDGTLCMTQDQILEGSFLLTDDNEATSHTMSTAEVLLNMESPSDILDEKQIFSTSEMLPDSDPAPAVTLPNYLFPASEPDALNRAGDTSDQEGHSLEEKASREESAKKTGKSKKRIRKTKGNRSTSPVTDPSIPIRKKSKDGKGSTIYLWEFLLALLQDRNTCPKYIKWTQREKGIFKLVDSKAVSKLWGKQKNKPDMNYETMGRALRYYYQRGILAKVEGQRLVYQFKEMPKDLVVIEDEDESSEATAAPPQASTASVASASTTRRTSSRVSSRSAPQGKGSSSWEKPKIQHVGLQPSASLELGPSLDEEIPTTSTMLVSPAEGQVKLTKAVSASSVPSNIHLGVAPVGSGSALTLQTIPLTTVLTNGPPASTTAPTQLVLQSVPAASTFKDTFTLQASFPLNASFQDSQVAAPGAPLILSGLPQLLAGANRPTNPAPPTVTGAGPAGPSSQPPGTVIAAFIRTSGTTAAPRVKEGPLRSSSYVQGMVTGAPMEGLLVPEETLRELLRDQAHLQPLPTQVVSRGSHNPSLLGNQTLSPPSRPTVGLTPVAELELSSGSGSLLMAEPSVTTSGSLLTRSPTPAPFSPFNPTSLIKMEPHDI
# CRX, sequence (O43186 whole entry): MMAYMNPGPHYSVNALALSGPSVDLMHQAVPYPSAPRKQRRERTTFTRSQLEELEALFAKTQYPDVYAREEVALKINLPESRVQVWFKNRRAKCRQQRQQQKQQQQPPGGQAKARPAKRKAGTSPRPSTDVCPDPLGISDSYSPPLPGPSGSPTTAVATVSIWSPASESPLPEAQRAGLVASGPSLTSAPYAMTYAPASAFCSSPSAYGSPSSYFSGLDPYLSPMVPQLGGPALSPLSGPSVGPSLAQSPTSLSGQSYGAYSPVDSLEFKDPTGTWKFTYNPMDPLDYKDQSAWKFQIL
# ETV1, sequence (P50549 whole entry): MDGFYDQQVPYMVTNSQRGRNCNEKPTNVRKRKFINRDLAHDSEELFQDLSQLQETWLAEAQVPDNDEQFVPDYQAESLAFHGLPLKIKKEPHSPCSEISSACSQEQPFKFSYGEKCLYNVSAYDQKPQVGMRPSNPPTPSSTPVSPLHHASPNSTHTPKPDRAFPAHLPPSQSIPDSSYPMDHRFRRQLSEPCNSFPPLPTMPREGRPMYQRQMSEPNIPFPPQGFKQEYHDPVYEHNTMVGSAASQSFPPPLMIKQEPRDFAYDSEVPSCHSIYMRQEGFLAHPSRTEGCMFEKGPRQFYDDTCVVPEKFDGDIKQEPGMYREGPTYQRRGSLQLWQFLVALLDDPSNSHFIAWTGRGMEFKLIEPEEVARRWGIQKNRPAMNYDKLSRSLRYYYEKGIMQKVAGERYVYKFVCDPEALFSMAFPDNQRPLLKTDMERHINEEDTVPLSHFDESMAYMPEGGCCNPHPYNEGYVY
# HSF1, sequence (Q00613 whole entry): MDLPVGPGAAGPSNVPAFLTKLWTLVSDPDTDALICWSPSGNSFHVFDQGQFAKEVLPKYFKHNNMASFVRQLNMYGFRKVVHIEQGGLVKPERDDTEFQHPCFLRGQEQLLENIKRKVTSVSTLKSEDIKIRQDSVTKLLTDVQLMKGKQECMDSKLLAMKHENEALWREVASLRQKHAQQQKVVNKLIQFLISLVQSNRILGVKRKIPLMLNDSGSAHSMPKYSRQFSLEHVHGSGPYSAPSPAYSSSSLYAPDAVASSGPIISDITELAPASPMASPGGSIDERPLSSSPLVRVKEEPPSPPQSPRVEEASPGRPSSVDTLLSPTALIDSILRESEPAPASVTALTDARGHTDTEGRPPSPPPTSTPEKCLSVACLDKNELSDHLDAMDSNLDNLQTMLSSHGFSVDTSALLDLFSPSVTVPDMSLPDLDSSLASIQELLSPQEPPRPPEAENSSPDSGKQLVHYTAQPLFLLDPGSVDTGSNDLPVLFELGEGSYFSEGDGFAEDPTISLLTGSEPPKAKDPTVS
# ETV5, sequence (P41161 whole entry): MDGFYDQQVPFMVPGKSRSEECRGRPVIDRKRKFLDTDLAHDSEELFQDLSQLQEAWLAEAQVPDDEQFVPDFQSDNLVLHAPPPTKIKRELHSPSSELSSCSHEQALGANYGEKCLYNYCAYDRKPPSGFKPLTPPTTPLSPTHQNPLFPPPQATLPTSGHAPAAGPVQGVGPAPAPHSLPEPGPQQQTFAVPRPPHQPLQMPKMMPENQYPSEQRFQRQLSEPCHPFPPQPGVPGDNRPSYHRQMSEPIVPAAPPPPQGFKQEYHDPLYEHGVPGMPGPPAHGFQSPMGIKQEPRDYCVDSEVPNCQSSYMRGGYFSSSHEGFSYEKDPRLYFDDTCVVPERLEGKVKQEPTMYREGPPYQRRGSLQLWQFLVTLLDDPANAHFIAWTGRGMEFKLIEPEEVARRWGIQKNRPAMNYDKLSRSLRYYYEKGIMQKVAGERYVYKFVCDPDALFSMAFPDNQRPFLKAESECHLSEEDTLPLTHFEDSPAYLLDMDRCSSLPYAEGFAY
sequence,measurement,setting,value
TAGCCC,binding signal,FEV,"1.21 fold enrichment (6-mer frequency, TF over GST control)"
same,binding signal,ETV5,"1.18 fold enrichment (6-mer frequency, TF over GST control)"
same,binding signal,HSF1,"1.19 fold enrichment (6-mer frequency, TF over GST control)"
same,binding signal,SPIC,"1.23 fold enrichment (6-mer frequency, TF over GST control)"
same,binding signal,ELF4,"1.28 fold enrichment (6-mer frequency, TF over GST control)"
same,binding signal,ELK4,"1.15 fold enrichment (6-mer frequency, TF over GST control)"
same,binding signal,ETV2,"1.15 fold enrichment (6-mer frequency, TF over GST control)"
same,binding signal,ELF3,"1.08 fold enrichment (6-mer frequency, TF over GST control)"
same,binding signal,CRX,"1.36 fold enrichment (6-mer frequency, TF over GST control)"
same,binding signal,ETV1,"1.12 fold enrichment (6-mer frequency, TF over GST control)"
same,binding signal,ERF,"1.18 fold enrichment (6-mer frequency, TF over GST control)"
same,binding signal,ETV3L,"1.11 fold enrichment (6-mer frequency, TF over GST control)"
same,binding signal,ETS2,"1.14 fold enrichment (6-mer frequency, TF over GST control)"
same,binding signal,SPDEF,"1.3 fold enrichment (6-mer frequency, TF over GST control)"
same,binding signal,ETV7,"1.05 fold enrichment (6-mer frequency, TF over GST control)"
same,binding signal,ELF5,"1.07 fold enrichment (6-mer frequency, TF over GST control)"
same,binding signal,ETV3,"1.24 fold enrichment (6-mer frequency, TF over GST control)"
same,binding signal,ETV6,"1.04 fold enrichment (6-mer frequency, TF over GST control)"
